Inconclusive results are not listed. A call without a number means that no potency is given here. Active and inactive are the calls of the source. Calls follow the shape of the dose curve; as a rule, active = well fitted cell-killing curve with a large enough effect; inconclusive = small, poorly fitted or top-dose-only effect, or effect the other way; inactive = no such curve, though single readings can be large or run the other way.
Potency is read from the fitted curve at half-maximal effect.

The experiment can be described thus: Quantitative High-Throughput drug screen in 47 multiple myeloma cell lines against the NCATS MIPE library collection: KHM11_PLB cell viability assay (AID 1918962). Also: nearly all actives have a fitted effect of over 35% in size. To be noted: KHM11 myeloma cell viability, CellTiter-Glo ATP luminescence, 48 h; series mostly up to 45.8 µM. An excerpt: PI: Beverly A. Mock Ph.D.
Laboratory of Cancer Biology and Genetics,
Center for Cancer Research, National Cancer Institute,
National Institute of Health, Bethesda, Maryland
Drug resistance and disease progression are common in multiple myeloma (MM) patients, underscoring the need for new therapeutic combinations. […] We hypothesized that effective combinations would reduce MYC expression and enhance p16 activity. […] These preclinical data identify potentially useful drug combinations for evaluation in drug-resistant MM and reveal potential mechanisms of combined drug sensitivity.
Described herein is the primary MIPE qHTS used to cherrypick compounds. Validated compounds were then further tested for potential synergistic activiy.
[1] Peat TJ, Gaikwad SM, Dubois W, Gyabaah-Kessie N, Zhang S, Gorjifard S, Phyo Z, Andres M, Hughitt VK, Simpson RM, Miller MA, Girvin AT, Taylor A, Williams D, D'Antonio N, Zhang Y, Rajagopalan A, Flietner E, Wilson K, Zhang X, Shinn P, Klumpp-Thomas C, McKnight C, Itkin Z, Chen L, Kazandijian D, Zhang J, Michalowski AM, Simmons JK, Keats J, Thomas CJ, Mock BA. Drug combinations identified by high-throughput screening promote cell cycle transition and upregulate Smad pathways in myeloma. Cancer Lett. 2023 Aug 1;568:216284. doi: 10.1016/j.canlet.2023.216284. Epub 2023 Jun 24. PMID: 37356470; PMCID: PMC10408729.
SEQUENCE No. (e.g., 1, 2, 3, etc.); […] (e.g., Cells, Incubation, Reagent, etc.); VALUE and DESCRIPTION.
1; Cells; 5 uL; white, solid bottom 1536-well Greiner assay plate.
2; Compounds; 23 nL; Kalypsis pin tool (Wako USA) equipped with a 1536-well pin head to transfer to the assay plates.
3; Incubation; 48 hours; 37C incubation.
4; Reagent;5uL; CellTiter Glo (Promega).
5; Detector; 425V; Luminescence; Viewlux PerkinElmer.
NOTES (numbers refer to Sequence numbers above)
1. The cell-based screening methods employed in this study were like those previously published. Briefly, the corresponding myeloma cell lines were screened in 1,536-well plates with 500 cells, 5-uL per well for inhibition of cell viability (assessed by measuring ATP levels with CellTiterGlo).
2. NCATS MIPE 4.0 library of approved and investigational drugs were added using the Kalypsis pin tool. Wells treated with DMSO only for 100% viability and media only wells for 0% viability were used as controls.
3. The assay plates were covered and incubated for 48 hours in a 37C, 5% CO2 incubator with controlled humidity.
4. After 48 hours, CellTilter-GloTM luminescent substrate mix (Promega) reagent was added to the assay plate and plates we incubated for 5 min at room temperature.
5. Signal was measured as median relative luminescence units on a ViewLux (PerkinElmer) multiplate reader.
[1] Heske CM, Davis MI, Baumgart JT, Wilson K, Gormally MV, Chen L, Zhang X, Ceribelli M, Duveau DY, Guha R, Ferrer M, Arnaldez FI, Ji J, Tran HL, Zhang Y, Mendoza A, Helman LJ, Thomas CJ. Matrix Screen Identifies Synergistic Combination of PARP Inhibitors and Nicotinamide Phosphoribosyltransferase (NAMPT) Inhibitors in Ewing Sarcoma. Clin Cancer Res. 2017 Dec 1;23(23):7301-7311. doi: 10.1158/1078-0432.CCR-17-1121. Epub 2017 Sep 12. PMID: 28899971; PMCID: PMC6636827.
For `CNCC(O)c1ccc(O)cc1` (stereo not drawn), the Potency entry is “inactive”. As for `CC(O)(CS(=O)(=O)c1ccc(F)cc1)C(=O)Nc1ccc(C#N)c(C(F)(F)F)c1` (stereo not drawn), the Potency is 1870 nM (active). On to `CN(C)[C@@H]1C(=O)C(C(N)=O)=C(O)[C@@]2(O)C(=O)C3=C(O)c4c(O)cccc4[C@@](C)(O)[C@H]3C[C@@H]12`, for which the Potency entry was “inactive”. Under `N[C@@H](Cc1ccc(N(CCCl)CCCl)cc1)C(=O)O` stands 20900 nM (active). Under `COC1(CS(=O)c2ccccc2)CCN(CCc2c[nH]c3ccc(F)cc23)CC1` (stereo not drawn) stands “inactive”. Under `CC(C)CC(N(C)C)C1(c2ccc(Cl)cc2)CCC1` (stereo not drawn) stands “inactive”; under `Cc1cccc(C)c1NC(=O)CN1CCCC1=O`, “inactive”. On to `CNC(=O)c1ccc(N2C(=S)N(c3ccc(C#N)c(C(F)(F)F)c3)C(=O)C23CCC3)cc1F`, for which the Potency is 33200 nM (active). Under `Fc1ccc(C(OCCN2CCN(CCCc3ccccc3)CC2)c2ccc(F)cc2)cc1` stands 13200 nM (active); under `Cc1sc2c(c1C)C(c1ccc(Cl)cc1)=N[C@@H](CC(=O)OC(C)(C)C)c1nnc(C)n1-2`, 8.3 nM (active); under `CNC(=O)N1N=C(c2ccc(N)cc2)c2cc3c(cc2CC1C)OCO3` (stereo not drawn), 2960 nM (active). The entry for `COc1ccc(C(=O)c2c(C)n(CCN3CCOCC3)c3ccccc23)cc1` is “inactive”; for `COC[C@H]1OC(=O)c2coc3c2[C@@]1(C)C1=C(C3=O)C2CCC(=O)[C@@]2(C)C[C@H]1OC(C)=O` (stereo partly drawn) it is 3320 nM (active). Under `CN1CCN(C(=O)O[C@H]2c3nccnc3C(=O)N2c2ccc(Cl)cn2)CC1` stands “inactive”. As for `C[C@@H]1[C@@H](C(=O)C[C@H]2O[C@@H]3O[C@]4(C)CC[C@@H]5[C@H](C)CC[C@@H]([C@H]2C)[C@@]35OO4)O[C@@H]2O[C@]3(C)CC[C@H]4[C@H](C)CC[C@@H]1[C@@]24OO3`, the Potency was 332 nM (active). Regarding `O=c1[nH]c2ccccc2n1CCCN1CCC(n2c(=O)[nH]c3cc(Cl)ccc32)CC1`, the Potency entry is “inactive”. The figure for `C[C@@H]1O[C@@H](O[C@H]2C[C@@H](O)[C@]3(CO)[C@H]4[C@H](O)C[C@]5(C)[C@@H](C6=CC(=O)OC6)CC[C@]5(O)[C@@H]4CC[C@]3(O)C2)[C@H](O)[C@H](O)[C@H]1O` is 37.2 nM (active). The entry for `C#CCN(C)[C@H](C)Cc1ccccc1` is “inactive”.

(Values after PubChem BioAssay (NCATS).)
